From publication PMC4336329 (PLoS ONE, 2015) come the findings set out here.

About 14,000 (4.5%) of roughly 310,000 compounds showed an effect of 50% or more. Effects have a minus sign here. Only a selection was taken, and strong results are over-represented in it overall.
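Also: peak tail current of the secondary pulse compared with the same well before compound.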

For this assay, the target named is human ether-à-go-go-related gene (hERG) potassium channel (human, UniProt Q12809). In words: primary screen, population patch clamp on CHO cells stably expressing hERG; higher = less effect of the substance.
Sequence of human ether-à-go-go-related gene (hERG) potassium channel (Q12809 whole entry, looked up): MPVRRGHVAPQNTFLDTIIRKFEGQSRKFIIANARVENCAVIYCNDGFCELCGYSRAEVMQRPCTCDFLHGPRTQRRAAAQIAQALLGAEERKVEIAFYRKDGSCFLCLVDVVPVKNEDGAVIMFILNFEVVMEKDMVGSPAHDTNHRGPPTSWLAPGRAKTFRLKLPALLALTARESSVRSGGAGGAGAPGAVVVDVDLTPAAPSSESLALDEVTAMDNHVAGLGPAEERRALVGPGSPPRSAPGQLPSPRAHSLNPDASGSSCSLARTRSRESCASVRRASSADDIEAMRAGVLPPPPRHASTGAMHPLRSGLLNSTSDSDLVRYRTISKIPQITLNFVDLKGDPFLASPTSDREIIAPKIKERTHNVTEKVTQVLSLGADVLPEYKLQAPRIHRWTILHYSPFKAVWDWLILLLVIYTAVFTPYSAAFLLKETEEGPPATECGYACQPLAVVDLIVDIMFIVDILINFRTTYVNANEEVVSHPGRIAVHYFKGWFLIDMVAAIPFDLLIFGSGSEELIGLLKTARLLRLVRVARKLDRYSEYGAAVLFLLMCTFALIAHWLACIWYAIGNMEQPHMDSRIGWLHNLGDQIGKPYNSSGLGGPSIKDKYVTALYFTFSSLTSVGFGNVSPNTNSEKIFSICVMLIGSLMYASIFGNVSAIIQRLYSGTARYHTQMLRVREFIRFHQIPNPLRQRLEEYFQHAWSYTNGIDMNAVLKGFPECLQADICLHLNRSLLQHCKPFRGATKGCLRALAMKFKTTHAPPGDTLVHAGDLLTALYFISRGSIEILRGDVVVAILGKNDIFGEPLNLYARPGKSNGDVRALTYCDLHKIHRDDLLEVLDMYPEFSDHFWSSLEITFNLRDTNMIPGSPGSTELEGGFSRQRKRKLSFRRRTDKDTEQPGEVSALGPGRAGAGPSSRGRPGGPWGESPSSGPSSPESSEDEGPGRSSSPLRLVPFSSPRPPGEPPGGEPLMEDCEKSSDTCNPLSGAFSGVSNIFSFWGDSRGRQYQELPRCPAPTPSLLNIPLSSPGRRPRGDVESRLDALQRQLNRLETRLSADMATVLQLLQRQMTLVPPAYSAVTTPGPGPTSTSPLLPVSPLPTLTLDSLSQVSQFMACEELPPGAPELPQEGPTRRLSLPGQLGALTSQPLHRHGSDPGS
Turning to `O=[n+]1c2c(n([O-])c3cc(Br)ccc31)CCC2`, the “hERG current change (%, negative = inhibition) at 10uM” value came to -2.98%.
As for `COc1ccc(Cl)cc1NC(=O)CCN1CCN(Cc2ccccc2)CC1`, the “hERG current change (%, negative = inhibition) at 10uM” value was -64.6%.
As to `COc1ccc(C(=O)OCC(=O)NCCN2C(=O)CSC2=O)cc1`, the “hERG current change (%, negative = inhibition) at 10uM” value is reported as -1.03%.
On to `Cc1ccc(C2Nc3ccccc3C(=O)N2Cc2ccco2)cc1` (stereo not shown), for which the “hERG current change (%, negative = inhibition) at 10uM” value is given as -32.5%.
As for `CCCC(=O)OC(C(=O)Nc1cc(C(F)(F)F)ccc1Cl)c1ccccc1` (stereo not shown), the “hERG current change (%, negative = inhibition) at 10uM” value is recorded as -9.58%.
The result for `Cc1ccc(CS(=O)(=O)CCC(=O)NCCN2CCCCC2C)cc1` (stereo not shown) reads -2.59%.
Turning to `CCCN(C(=O)CSc1nc2ccccc2n1CC)C1CCS(=O)(=O)C1` (stereo not shown), the “hERG current change (%, negative = inhibition) at 10uM” value came to 2.29%.
The result for `Cc1c(C(=O)N(Cc2ccccc2)C2CCS(=O)(=O)C2)oc2ccccc12` (stereo not shown) reads -38.5%; that for `O=C(/C=C/c1cn(CC(O)CN2CCOCC2)c2ccccc12)c1cccs1` (stereo not shown), -21.8%.
Take `CCOc1ccc(C2Oc3nc(SC)nnc3-c3ccccc3N2C(C)=O)cc1OC` (stereo not shown): the “hERG current change (%, negative = inhibition) at 10uM” value is 9.64%.
The result for `CN(c1ccc(OCC(=O)OCC(=O)Nc2ccc(F)cc2)cc1)S(=O)(=O)c1ccc(Cl)cc1` reads -59.2%.
`Cc1ccc(NC(=O)C2=C(C(=O)O)CCCC2)cc1F`: the “hERG current change (%, negative = inhibition) at 10uM” value was 7.33%.
Regarding `Cc1ccc(C2=NOC(C)(c3nnc(Cc4ccccc4)o3)C2)cc1` (stereo not shown), the “hERG current change (%, negative = inhibition) at 10uM” value is reported as -15.2%.
As for `CN1CCN(c2nc3c(c(=O)[nH]c(=O)n3C)n2CCSc2nnnn2-c2ccccc2)CC1`, the “hERG current change (%, negative = inhibition) at 10uM” value is reported as -17%.
Take `COc1ccc2c(C)nc(Nc3nc(-c4ccccc4)cc(=O)[nH]3)nc2c1`: the “hERG current change (%, negative = inhibition) at 10uM” value is given as 2.47%.
Consider `CNCc1cc2ccc(C)cc2[nH]c1=O`, for which the “hERG current change (%, negative = inhibition) at 10uM” value was -33.1%.
For `CC1=C(C(=O)OC(C)C)C(c2cncc(-c3ccc(F)cc3)c2)C(C#N)=C(N)O1` (stereo not shown), the “hERG current change (%, negative = inhibition) at 10uM” value was determined as -28.6%.
As for `CC(C)C(=O)N1CCN(c2ccccc2NC(=S)NC(=O)Cc2ccccc2)CC1`, the “hERG current change (%, negative = inhibition) at 10uM” value is -4.92%.
Turning to `Cc1c(Cl)c([N+](=O)[O-])nn1CC(=O)N1CCc2ccccc2C1`, the “hERG current change (%, negative = inhibition) at 10uM” value is 1.08%.
Consider `O=C(C1=C[C@@H](c2csc3ccccc23)C[C@@H](OCc2ccc(CO)cc2)O1)N1CCN(Cc2ccc3c(c2)OCO3)CC1`, for which the “hERG current change (%, negative = inhibition) at 10uM” value was 1.69%.
`Cc1cc(NC(=O)Cn2nnc(-c3ccccc3NC(=O)c3ccccc3F)n2)no1`: the “hERG current change (%, negative = inhibition) at 10uM” value is 12.5%.
Consider `Cc1noc2ncnc(Sc3ccc(Cl)cc3)c12`, for which the “hERG current change (%, negative = inhibition) at 10uM” value is 16.3%.
In the case of `O=C(COC(=O)CCSc1ccccc1Cl)NCc1ccco1`, the “hERG current change (%, negative = inhibition) at 10uM” value stood at 6.44%.
`CCOC(=O)C1(CCCc2ccccc2)CCN(C(=O)c2cncs2)CC1`: the “hERG current change (%, negative = inhibition) at 10uM” value was -55%.
For the compound `COc1ccc(N(CC(=O)Nc2cccnc2)S(=O)(=O)c2ccc(C)cc2)cc1Cl`, the “hERG current change (%, negative = inhibition) at 10uM” value was -16.9%.
For `Cc1ccc(S(=O)(=O)N2CCOC2CNC(=O)C(=O)NCCN2CCOCC2)cc1` (stereo not shown), the “hERG current change (%, negative = inhibition) at 10uM” value is recorded as 10.6%.
Regarding `CCCN(CCC)CCCOC(=O)c1ccc(Cl)cc1Cl.Cl`, the “hERG current change (%, negative = inhibition) at 10uM” value is on record as -70.1%.
Regarding `COc1ccc(-n2cc(CNCCc3nc(C)cc(C)n3)c(-c3ccccc3Cl)n2)cc1`, the “hERG current change (%, negative = inhibition) at 10uM” value is given as -62.6%.
For `CC1CCN(S(=O)(=O)c2ccc([N+](=O)[O-])cc2)CC1`, the “hERG current change (%, negative = inhibition) at 10uM” value was -3.23%.
Turning to `CC(OC(=O)c1ccc(Cl)c(S(=O)(=O)N2CCOCC2)c1)C(=O)NC1CCCCC1C` (stereo not shown), the “hERG current change (%, negative = inhibition) at 10uM” value is reported as -35.9%.
Take `O=[N+]([O-])c1ccc(N2CCNCC2)cc1NCC1CCCO1` (stereo not shown): the “hERG current change (%, negative = inhibition) at 10uM” value is reported as -22.1%.
Consider `C/C=C/c1ccc(OCCCNC2CCCC2)c(OC)c1.O=C(O)C(=O)O`, for which the “hERG current change (%, negative = inhibition) at 10uM” value is listed as -57.6%.
Consider `COc1ccc(NC(=O)CSc2cn[nH]n2)cc1OC`, for which the “hERG current change (%, negative = inhibition) at 10uM” value is on record as 31.4%.
The result for `Cc1ccc(S(=O)(=O)N2CCCC2C(=O)Nc2nc3ccccc3s2)cc1` (stereo not shown) reads -14.8%; that for `COc1ccccc1C(CNC(=O)c1cccc(NS(=O)(=O)c2ccc(C)c(F)c2)c1)N1CCCC1` (stereo not shown), -40.9%; that for `CC12CCC(=O)N1c1ccccc1C(=O)N2c1ccccc1` (stereo not shown), -9.9%.
Take `Cc1ccnn1CC(=O)N/N=C/c1ccc2c(c1)OCO2`: the “hERG current change (%, negative = inhibition) at 10uM” value is -7.72%.
Turning to `CC(=O)Nc1cccc(NC(=O)c2cc([N+](=O)[O-])ccc2N2CCCCC2)c1`, the “hERG current change (%, negative = inhibition) at 10uM” value was -69.3%.
Next, `CCN(CC)S(=O)(=O)c1cccc(C(=O)Nc2ccccc2)c1`: -28%; `COc1ccc(Cc2nnc(SCc3nc4ccccc4c(=O)[nH]3)n2C)cc1`: -11.9%; `O=C(COc1ccc(Br)cc1)N(Cc1cccs1)C1CCS(=O)(=O)C1` (stereo not shown): -51.7%.
For `COc1ccc(C(=O)/C=C/Nc2c(C)n(C)n(-c3ccccc3)c2=O)c(OC)c1`, the “hERG current change (%, negative = inhibition) at 10uM” value is 0.857%.
On to `Cc1sc2nc(SCc3nc4ccccc4[nH]3)n(Cc3ccco3)c(=O)c2c1C`, for which the “hERG current change (%, negative = inhibition) at 10uM” value is listed as -9.15%.
For the compound `COc1cccc(-n2cnc3sc(C)c(C)c3c2=O)c1`, the “hERG current change (%, negative = inhibition) at 10uM” value is -12%.
For the compound `C=CCc1c(C)nc(SC)nc1Nc1ccc(C)cc1`, the “hERG current change (%, negative = inhibition) at 10uM” value is given as -14.3%.
For the compound `Cc1ccc(S(=O)(=O)Nc2cc(C)c(O)c(Sc3n[nH]c(C)n3)c2)cc1`, the “hERG current change (%, negative = inhibition) at 10uM” value was found to be 2.79%.
Next, `[2H]c1c([2H])c([2H])c(-c2nc(N3CCCCCC3)sc2C(=O)c2ccccc2)c([2H])c1[2H]`: -2.19%.
For `Cc1ccc(C(=O)N2CCCC(C(=O)Nc3cccc(-c4ccc(F)cc4)c3)C2)cn1` (stereo not shown), the “hERG current change (%, negative = inhibition) at 10uM” value stood at -29.1%.
In the case of `CC(=O)OC1N=C(c2ccccc2)c2cc(Br)ccc2NC1=O` (stereo not shown), the “hERG current change (%, negative = inhibition) at 10uM” value is given as -10.2%.
For the compound `CC1(C)Cc2c(cnn2-c2ccccc2)C(NC(=O)CCc2ccncc2)C1` (stereo not shown), the “hERG current change (%, negative = inhibition) at 10uM” value is recorded as -68.8%.
Take `CC(CC(=O)N(CCC1=CCCCC1)c1c(N)n(Cc2ccccc2)c(=O)[nH]c1=O)c1ccccc1` (stereo not shown): the “hERG current change (%, negative = inhibition) at 10uM” value was 17.1%.
Regarding `COCCN(CCOC)C(=O)COC(=O)c1ccc(Cl)c(S(=O)(=O)N(C)c2ccccc2)c1`, the “hERG current change (%, negative = inhibition) at 10uM” value is -48.4%.
